CYP2C9 act = increases human cytochrome P450 2C9 activity; P11712; recombinant CYP2C9, luciferin-H conversion, luminescence; hits give high values; factor 1 = untreated enzyme, 0 = blocked; activation factor at 5 µM; actives 1.4% (n = 96,000); AID 1024;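 active means activation factor of 2 or more for CYP2C9 at a 5 µM dose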;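 further: 0 = sulfaphenazole-blocked wells and 1 = vehicle-only wells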
CYP2C19 inh = blocks human cytochrome P450 2C19 | CYP2C19 Supersomes, luciferin-H EGE luminescence, 30 min | P33261 | inhibition, % at 5 µM | actives 21% (n = 96,000);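 active means CYP2C19 inhibition above a set limit at 5 µM in the primary screen, cut at about 50% in these data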;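 further: plate controls were negative control wells for no effect and 2.5 mM tranylcypromine positive control for full effect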
Target sequence (P33261 whole entry, looked up): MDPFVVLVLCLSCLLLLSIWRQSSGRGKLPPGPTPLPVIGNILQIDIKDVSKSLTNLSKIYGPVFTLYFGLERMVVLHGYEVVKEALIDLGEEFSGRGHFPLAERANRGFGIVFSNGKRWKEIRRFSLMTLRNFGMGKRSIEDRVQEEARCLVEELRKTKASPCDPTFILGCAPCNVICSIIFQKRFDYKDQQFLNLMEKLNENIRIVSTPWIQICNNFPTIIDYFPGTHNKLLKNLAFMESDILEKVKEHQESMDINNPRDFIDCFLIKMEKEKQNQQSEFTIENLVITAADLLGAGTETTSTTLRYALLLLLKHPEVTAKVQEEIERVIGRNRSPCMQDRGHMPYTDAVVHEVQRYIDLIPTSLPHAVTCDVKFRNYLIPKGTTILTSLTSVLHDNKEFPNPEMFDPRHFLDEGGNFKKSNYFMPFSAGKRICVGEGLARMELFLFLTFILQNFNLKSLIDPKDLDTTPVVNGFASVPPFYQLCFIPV
PostGolgi ctrl = inhibits growth of the yeast control strain. efflux-deficient yeast background strain, growth absorbance A615, 16 h. inhibition, % at 10 µM. actives 5% (n = 98,000). AID 738
PostGolgi yeast = growth inhibition of a yeast mutant, post-Golgi transport screen | AID 739 | post-Golgi transport phenotypic cell assay | actives 0.9% (n = 98,000) | inhibition, % at 10 µM;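 further: yeast cells grown in 1536-well plates; yeast grown about 18 h at 30C before absorbance read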
CYP2C19 act = cytochrome P450 2C19 (human) activation; P33261; recombinant CYP2C19, luciferin-H EGE luminescence; hits give high values; 0 = fully inhibited enzyme, 1 = untreated enzyme; activation factor at 5 µM; 96,000 tested, under 10 active;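 active means activation factor of at least 2 at 5 µM in the primary screen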;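 further: 0 = wells with 2.5 mM tranylcypromine and 1 = vehicle-only wells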
CYP2C9 inh = human CYP2C9 inhibition. actives 20% (n = 96,000). inhibition, % at 5 µM. CYP2C9 Supersomes, luciferin-H conversion, luminescence. P11712;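 active means blocking of liver enzyme CYP2C9 beyond about 50% at 5 µM, limit read from the data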
* = called active by the depositor; · = not tested or not shown. Hits are enriched below; roughly 32% of the tested compounds scored in any of these assays. Unless noted, no stated cut-off is given here; in the data, active means inhibition above about 30%; inactive means the rest.

SMILES | CYP2C9 act | CYP2C19 inh | PostGolgi ctrl | PostGolgi yeast | CYP2C19 act | CYP2C9 inh
COCCNS(=O)(=O)c1ccc2c(c1)C(=O)c1cc(S(=O)(=O)NCCOC)ccc1-2 | 0.4 | 5.8 | 2.4 | -6.2 | 0.9 | 64.1*
CC(C(=O)NC1CCCC1)N(C(=O)c1ccc(-c2ccccc2)[nH]1)c1ccccc1F (stereo unspecified) | 0.4 | 69.5* | 18.8 | 22.2 | 0.3 | 61.2*
CCC(=O)N1CCN(c2ccccc2NC(=O)Cc2ccccc2)CC1 | 0.6 | 59.1* | -2.0 | 4.5 | 0.4 | 41.9
O=C(/C=C/c1ccccc1Cl)NCc1ccco1 | 2.3* | 2.7 | 3.5 | 1.0 | 1 | -131.5
O=c1[nH]c(SCc2ccccc2Cl)nc2c1CCC2 | 0.9 | -7.5 | 12.4 | -3.4 | 1.1 | 12.9
CC(C)NC(=O)C1CCCN(c2nnc(-n3cccc3)s2)C1 (stereo unspecified) | 0.8 | 52.8* | -0.7 | 10.6 | 0.5 | 22.3
CN(C)c1ccc(-c2nn3c(-c4cccnc4)nnc3s2)cc1 | 0.9 | 38.0 | · | · | 0.6 | 10.0
CC(=O)Nc1nc(C)c(Oc2ccccc2)c(=O)[nH]1 | 1.1 | -5.8 | -11.1 | -5.2 | 1.1 | -8.1
Cc1ccccc1N1C(=O)CC(N(O)c2ccccc2)C1=O (stereo unspecified) | 1.2 | 74.4* | 12.6 | -1.9 | 0.3 | -19.7
CC(C)(C)NC(=O)CSc1nnc(C2CC2)n1Cc1ccccc1 | 0.9 | 12.7 | 5.6 | 5.5 | 0.9 | 12.1
Nc1nnnn1/N=C/c1ccc(O)cc1 | 0.2 | 68.4* | -4.0 | 1.9 | 0.3 | 84.4*
Cc1cc(C)nc(SCc2nnc(SCC(=O)Nc3ccc(C)c(C)c3)o2)n1 | 0.3 | 87.9* | -1.2 | -3.9 | 0.1 | 74.3*
COc1ccc(-n2nnc3c(=O)n(C/C=C/c4ccccc4)cnc32)cc1 | 0.8 | -1.3 | 9.2 | -7.1 | 1 | 20.4
COC(=O)c1c(NC(=O)c2c(-c3ccccc3Cl)noc2C)sc2c1CCC2 | 0 | 74.1* | 33.5* | -0.2 | 0.3 | 98.4*
C/C(=N/NS(=O)(=O)c1ccc(Cl)cc1)c1cccc(NC(=O)c2ccc(Cl)cc2Cl)c1 | 0 | 74.6* | 2.3 | -4.4 | 0.3 | 97.3*
COc1ccccc1NC(=O)C(=O)NNC(=O)c1ccco1 | 1.1 | -3.5 | 3.2 | 8.3 | 1 | -11.3
Cc1cc(NC(=O)COC(=O)c2c(C)nn(-c3ccccc3)c2C)no1 | 0.7 | 25.6 | 1.7 | 0.2 | 0.7 | 28.6
O=C(C/C=N/OCc1ccc(Cl)cc1Cl)c1ccc(Cl)cc1 | 1 | 28.0 | 2.4 | 0.3 | 0.7 | 1.3
CCOC(=O)c1ccc(NC(=O)CN(c2ccc(C)cc2)S(=O)(=O)c2c(C)nn(C)c2C)cc1 | 0.8 | 25.5 | 21.9 | -6.1 | 0.7 | 22.0
O=C(CC1NCCNC1=O)OCc1ccccc1 (stereo unspecified) | 1.1 | -8.7 | 3.9 | -5.6 | 1.1 | -12.7
CO/N=C/c1ccc(Sc2ccccc2)c([N+](=O)[O-])c1 | 0.3 | 16.4 | 6.5 | 2.2 | 0.8 | 74.4*
CSc1cccc(NC(=O)CN(C)S(=O)(=O)c2ccc(C)cc2)c1 | 1.2 | 52.1* | 0.6 | -1.0 | 0.5 | -18.4
Cc1ccc(NC(=O)CC(O)(C(F)(F)F)C(F)(F)F)c(Br)c1 | 0.1 | 86.6* | 18.0 | -5.2 | 0.1 | 86.4*
C=CCn1c(COc2ccc(Cl)cc2)nnc1SCC(=O)N1CC(=O)Nc2ccccc21 | 2.6* | 30.8 | -4.8 | -6.3 | 0.7 | -156.3
Cn1c(-n2c(-c3ccco3)nc3ccccc3c2=O)nc2ccccc21 | 1 | 22.8 | 6.5 | 4.3 | 0.8 | 1.8
CN1CCC(OC(=O)c2cccc(Br)c2)CC1 | 0.6 | 19.9 | 8.2 | 3.0 | 0.8 | 36.8
CN(C)c1oc(-c2ccc(OCc3ccccc3)cc2)nc1C#N | 0.9 | 79.5* | 9.2 | -1.9 | 0.2 | 14.9
